HSP90 inh: blocks HSP90-mediated luciferase refolding in reticulocyte lysate; Rabbit reticulocyte lysate, luciferase refolding luminescence, 3 h; inhibition, % at 5.6 µM; 290,000 compounds, 0.91% hits;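 active means inhibition above the screen-wide mean plus 3 SD, computed separately per campaign, cut at about 16% in these data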;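 further: 0% = DMSO wells and 100% = 60 µM geldanamycin wells; inhibitors lower the luminescence because luciferase stays unfolded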
HSF1 inhib: HSF1 inhibition. 300,000 compounds, 0.77% hits. activity change, negative = inhibition, % at 7.5 µM (by protocol). AID 2098. NIH3T3-HGL HSE-luciferase, MG132-induced, luminescence 8 h; active compounds read low;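 active means more than half of replicate wells show activity change below -50%, luminescence cut by over half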;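 further: luciferase reports HSF-1 transcriptional activity via heat shock element; 0% = median of DMSO wells and -100% = zero luminescence signal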
TROY signal inh: TROY signaling inhibition. AID 1347056. inhibition, % at 10 µM. Q293 LMP1-TROYcd NF-kB luciferase reporter, 4 h. 360,000 compounds, 0.98% hits;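 active means compounds whose plate-normalised and pattern-corrected inhibition of the luciferase reporter signal at the single screening dose is 50% or more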
LMP1 NFkB inh: inhibitors of Epstein-Barr LMP1-induced NF-kappaB reporter; LMP1-induced NF-kappaB luciferase reporter cells, luminescence; inhibition, % at 12.5 µM; 350,000 compounds, 0.69% hits; AID 504558; in the data active means inhibition above about 41%;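 further: 0% = neutral control wells and 100% = reference inhibitor control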
HSF-1 act: increases HSF-1 driven luciferase reporter signal; NIH3T3-HGL HSF-1 luciferase reporter, MG132, 8 h; 100% = twice DMSO control signal; 300,000 compounds, 1.7% hits; activation, % at 9 µM;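 active means mean replicate activation of at least 50% with a set share of replicates each reaching 50%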;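 further: 0% = median of the neutral control wells and 100% = twice that signal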
TWEAK Fn14 block: blocks TWEAK-Fn14 interaction in a reporter cell assay; TWEAK-stimulated Fn14 reporter cells, luciferase luminescence, 8 h; inhibition, % at 10 µM; 360,000 compounds, 2% hits; AID 1159606; in the data active means inhibition above about 50%
An asterisk follows results filed as active; x = not tested or not shown. Shown are actives, neighbours in structure and some others; about 4.7% of the full set was active somewhere.

SMILES	HSP90 inh	HSF1 inhib	TROY signal inh	LMP1 NFkB inh	HSF-1 act	TWEAK Fn14 block
Cn1cc(S(=O)(=O)N2CCN(C(=O)c3ccco3)CC2)c(=O)n(C)c1=O	-2	2	-5	88*	13	6
Cc1ccc(S(=O)(=O)n2cccc2/C=C/[N+](=O)[O-])cc1	x	x	-11	36	x	-32
C1C2CC3C1C3C2=NN=C1C2CC3C(C2)C13	x	x	1	x	x	4
O=C(N/N=C/c1ccccc1C(=O)O)c1ccc(COc2cccc3cccnc23)cc1	-1	0	-11	7	3	0
COc1ccccc1C(=O)NCCn1cc(SCC(=O)Nc2cc(C)on2)c2ccccc21	5	-1	6	14	-3	4
CC(C)=CCC/C(C)=C/CNC(=O)C[C@H]1C[C@H](C(=O)N2CCOCC2)[C@@]2(CCC3CCCC3)c3[nH]c4cc(CCC(=O)N(C)C)ccc4c3CCN2C1=O	x	x	41	9	x	26
COc1cccc(/C=C/C(=O)OCC(=O)c2ccccc2)c1OC	x	x	51*	-2	x	65*
CCOC(=O)c1cnc2ccc(C)cc2c1Nc1ccc(N2CCOCC2)cc1	-1	7	25	-2	8	56*
NC1=C(Br)C(=O)c2ncccc2C1=O	x	x	68*	70*	x	103*
CCOC(=O)c1nnn(CC(=O)N2N=C(c3ccccc3)CC2c2ccccc2)c1C(=O)OCC (stereo not given)	4	-3	-4	7	22	-15
O=C(Nc1cccc(Cl)c1)Nc1nnc(CSCCOc2ccc(Cl)cc2)s1	-5	9	51*	44*	2	50
O=C1c2ccccc2S(=O)(=O)c2cc(N3CCN(c4ccccc4)CC3)ccc21	x	-5	x	x	5	x
CC1CCCCN1CCCNC(=O)c1ccc2c(c1)NC(=O)CN2C (stereo not given)	x	x	17	4	x	20
Cn1cc(/C=N/NC(=O)c2ccccc2O)c2ccccc21	0	-10	-18	-1	4	-28
CC1NC(=O)c2cccnc2-n2c1nc1cc(F)ccc1c2=O (stereo not given)	x	x	13	-1	x	5
CC1=C(C(=O)N(C(C)C)C(C)C)CC(CC(=O)NC(c2ccccc2)c2ccccc2)C(=O)N1CCC1=CCCCC1 (stereo not given)	x	x	46	x	x	33
Cc1ccc(-c2csc(NC(=O)C3=COCCO3)n2)cc1	0	22	-38	-34	34	-4
COc1cccc(Nc2nc(C(N)Cc3ccc(C(F)(F)F)cc3)cs2)n1 (stereo not given)	x	x	-16	x	x	-28
Cc1ccc(/C=N/NC(=O)Cn2nnc(N)n2)o1	-1	-10	-1	-2	-8	87*
C=CCn1c(SCC(=O)c2ccc(CNC(C)=O)o2)nc2ccccc2c1=O	-1	-8	1	82*	7	9
Cc1cc(C)cc(CC(=O)N2CCC2(C)C(=O)NS(=O)(=O)c2cc(C)ccc2F)c1 (stereo not given)	x	x	-22	x	x	-15
O=C(NCc1cc2ccccc2[nH]1)C1CCC(=O)N(CC2CCCCC2)C1 (stereo not given)	x	x	-4	-10	x	14
O=C(O)/C=C/c1ccc2ccccc2n1	0	-2	-19	76*	-6	-9
O=c1cc(-c2ccccc2)oc2cc(O)cc(O)c12	x	10	-17	-21	19	47
Cc1ccc(C(O)c2ncc(-c3cccc(C(F)(F)F)c3)[nH]2)cc1F (stereo not given)	x	x	12	x	x	22
SMILES	HSP90 inh	HSF1 inhib	TROY signal inh	LMP1 NFkB inh	HSF-1 act	TWEAK Fn14 block
CCc1nc2ccc(C(=O)N3CCN(S(=O)(=O)CC)CC3)cn2c1N(C)Cc1cccs1	x	x	-1	x	x	11
Cc1ccc(NC(=O)/C=C/c2cccc(C(F)(F)F)c2)cc1	0	10	-3	-1	5	18
Cc1ccc(C(=O)/C=C/N(C)C)o1	2	7	16	1	10	-5
CN(C)c1ccc(/C=N/n2ncc3ccccc32)cc1	3	20	23	-34	23	54*
CCOC(=O)Cc1csc(NC(=O)c2ccoc2C)n1	1	16	-21	-4	57*	-7
COc1ccc(-c2cc(C(=O)N3CCN(c4ncccn4)CC3)c3ccccc3n2)c(OC)c1	-4	-10	11	6	-25	27
O=C(CN1C(=O)CC(c2ccccc2)=Nc2ccccc21)NCc1ccco1	-2	17	5	3	71*	7
Cc1ccc2c(COC(=O)c3ccccc3Br)cc(=O)oc2c1	3	44	-28	-52	88*	-41
CC(C)(C)OC(=O)N1CCC(C(=O)Nc2ccc(C(=O)NC3CC3)cc2)CC1	x	x	0	5	x	10
COc1ccc(C2NN=C(c3ccc(C)cc3)S2)cc1OC (stereo not given)	-5	17	-50	-19	36	0

Source: PubChem BioAssay
